“And” between values parts separate entries of the source, which are not always exact repeats. Equal entries are not always repeated. The panel holds about 83,000 compounds, 20% with a hit somewhere; the sample as a whole holds those more often.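 Cell lines were cultured in 96-well plates, exposed to a single compound concentration, and assessed for percent growth 48 hours later.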 Unmarked numbers belong to inactive results. The source made the active and inactive calls. Rule for the calls: active = growth percent below 10; inactive = the rest.

The subject of this test is HL-60(TB) leukemia. Kind of test: NCI-60 one-dose screen, 48 h (100 = growth as untreated, 0 = no growth, -100 = all killed). As to conditions: 10 µM unless noted.
In the case of `CN(C)c1ccc(N=Nc2ccccn2)c(O)c1`, the growth is -36.3% (active).
As for `FC(F)(F)c1ccc(-c2cnc(-c3nn[nH]n3)nc2NC2CCCCCC2)cc1`, the figure is 31.1% [50 µM].
To `Cc1cc(C)c2c(-c3nnc(N)s3)cc(=O)oc2c1` belongs 98%.
To `Clc1ccc(CNc2c3ccccc3nc3ccccc23)cc1` belongs 44.7%.
For `O/N=C(/c1ccccc1)c1ccc2c3c(cccc13)CC2`, the growth was 86.9% and 101%.
To `COC(=O)[C@]12CC[C@@H](C)[C@H](C)[C@@H]1C1=CC[C@@H]3[C@@]4(C)C/C(=N\O)[C@H](O)[C@@]5(C)COC(=C45)C[C@@]3(C)[C@]1(C)CC2` belongs -59.8% (active); to `COc1cccc(-c2nn(-c3ccccc3)cc2-c2ccnc(NCCNS(=O)(=O)c3cccc(F)c3)c2)c1`, 5.83% (active).
To `COc1ccc(C(=O)Nc2ncc(Cc3cccc(Cl)c3)s2)cc1OC` belongs 11.1%; to `O=P(O)(O)OCC(O)CO` (stereo unspecified), 97.7%; to `O=C1CC(=NCC(=O)n2c(-c3ccccc3)nc3ccccc32)NN1`, 107%.
As for `C[N+]1(CCC[N+]2(C)C[C@@H]3[C@H](C2)[C@@H]2C=C[C@H]3C2)CCOCC1` (stereo partly specified), the figure is 122%.

For the origin of these results see PubChem BioAssay (NCI).
